Bioassay records deposited in PubChem BioAssay by National Center for Advancing Translational Sciences (NCATS).
Glioma ERSR ind: induces the endoplasmic reticulum stress response in human glioma cells | 0.02% of 420,000 active | AID 602332 | U87-MG GRP78 promoter luciferase reporter, 16 h | Potency, µM, most hits filed as activators; further: series mostly up to about 76 µM; nearly all actives have a fitted effect of over 35% in size
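Stably transfected U87-MG glioma cells carrying a GRP78-based luciferase sensor; 16 h compound incubation. Luminescence end-point read 10 min after Bright-Glo addition at room temperature.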
ALOX12 inh: inhibitors of human 12S-lipoxygenase ALOX12. P18054. purified 12hLO, xylenol orange hydroperoxide absorbance. Potency, µM (doses to about 108 µM), usual class: inhibitors. 1.1% of 580,000 active
Target sequence (P18054 whole entry, looked up): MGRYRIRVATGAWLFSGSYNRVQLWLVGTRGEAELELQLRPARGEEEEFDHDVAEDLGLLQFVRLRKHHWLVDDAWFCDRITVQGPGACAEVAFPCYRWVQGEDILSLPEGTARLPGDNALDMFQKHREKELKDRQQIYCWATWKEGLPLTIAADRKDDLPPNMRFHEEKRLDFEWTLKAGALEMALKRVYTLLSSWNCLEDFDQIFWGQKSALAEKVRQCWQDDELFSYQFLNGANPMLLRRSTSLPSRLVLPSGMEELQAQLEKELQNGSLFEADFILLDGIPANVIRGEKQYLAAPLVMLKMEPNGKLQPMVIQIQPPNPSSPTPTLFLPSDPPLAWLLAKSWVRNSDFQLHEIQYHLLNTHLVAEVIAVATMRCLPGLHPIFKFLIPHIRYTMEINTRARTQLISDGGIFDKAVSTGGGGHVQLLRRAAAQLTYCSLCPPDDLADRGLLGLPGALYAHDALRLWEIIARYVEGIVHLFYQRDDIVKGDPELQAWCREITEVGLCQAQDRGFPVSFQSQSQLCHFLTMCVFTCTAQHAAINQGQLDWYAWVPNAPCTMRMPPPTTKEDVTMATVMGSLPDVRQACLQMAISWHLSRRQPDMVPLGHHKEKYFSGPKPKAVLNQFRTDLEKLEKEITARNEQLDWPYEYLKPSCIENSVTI
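Hydroperoxide product was detected by ferrous iron/xylenol orange as the 573 to 405 nm absorbance ratio. Arachidonic acid at 40 uM (final) was turned over for 30 min at room temperature by 150 nM human 12hLO, pH 7.0 Hepes buffer, after 15 min compound preincubation.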
G9a block: inhibitors of human histone lysine methyltransferase G9a; Potency, µM (series often up to 102 µM), hits mostly inhibitors; 8.8% of 350,000 active; Q96KQ7; AID 504332; G9a H3K9 monomethylation, AlphaScreen, 2 h; further: nearly all actives have a fitted effect of over 75% in size
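G9a (20 nM) was preincubated 15 min with compound, then reacted 2 h at room temperature with 500 nM biotin-H3K9 peptide and 20 µM SAM. Monomethyl-H3K9 detected by AlphaScreen using anti-H3K9me1 antibody.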
Sfp inh: blocks B. subtilis Sfp PPTase activity; Q9F4F7; Biochemical Sfp PPTase activity, qHTS; Potency, µM, usual class: inhibitors; 3.5% of 310,000 active;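 further: the enzyme is Sfp with the accession as filed and its product quenches rhodamine fluorescence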
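Buffer: 50 mM Hepes-Na pH 7.6, 10 mM MgCl2, 0.01% Nonidet P-40, 0.01% BSA. Enzyme 15 nM, pre-exposed to compound 15 min; substrates then added and fluorescence change tracked over 30 min.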
VDR inh: blocks the human vitamin D receptor; P11473; VDR-SRC2-3 peptide fluorescence polarization, 2 h; Potency, µM, hits mostly inhibitors; 0.93% of 400,000 active; AID 504847
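Compounds are added to VDR with labelled SRC2-3 coactivator peptide and held 2 h at room temperature. Inhibition of the VDR–peptide interaction is then read as a change in fluorescence polarization.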
A number is an active result; 0 = inactive; ? = inconclusive; - = not tested or not shown; ! = not active in a repeat; [ ] = another dose, or the depositor's remark. The sample as a whole holds a higher share of hits than the screen did. The call rests on the fitted dose curve; in most records, active means well fitted curve in the direction sought with a large enough effect; inconclusive means small, poorly fitted or top-dose-only effect, or another doubt; inactive means no such curve, though single readings can be large; an effect the other way counts as inactive or inconclusive.

SMILES | Glioma ERSR ind | ALOX12 inh | G9a block | Sfp inh | VDR inh
CS(=O)(=O)Nc1cccc(CNC(=O)CCC2CCCCC2)c1 | - | 0 | - | - | -
CCS(=O)(=O)N1CCc2ccc(NC(=O)Nc3ccc(C)c(C)c3)cc21 | - | 0 | - | - | -
COCCN1C(=O)/C(=C/c2ccc(OCc3ccc(C(=O)O)cc3)c(OC)c2)SC1=Nc1ccccc1 | 0 | ? | 50µM | 0 | 0
CC(C)NC(=O)CNc1ccc(C(F)(F)F)cc1[N+](=O)[O-] | 0 | 0 | 0 | 0 | 0
Cc1ccc(Nc2ncc(C(=O)NC3CCCC(C)C3C)c3ccccc23)cc1Cl (stereo not given) | - | 0 | - | - | -
COc1ccc(C(=S)N2CCCCC2)cc1Br | 0 | 0 | 0 | 0 | 0
ClC1(Cl)CC1CSc1nc2ccccc2[nH]1 (stereo not given) | 0 | 0 | 0 | 0 | 0
Cc1cc(C)c2c(CC(=O)Nc3ccc(S(=O)(=O)Nc4ncccn4)cc3)coc2c1 | 0 | 0 | ? | - | 0
Cc1cccc(CSc2ncccc2C(=O)O)c1 | 0 | ? | 11µM | ? | 0
COCc1cc(C)nc(N/N=C/c2ccc(-c3ccc(Cl)cc3[N+](=O)[O-])o2)c1C#N | 0 | 0 | 39.8µM | ? | 0
Clc1cccc(C=Nc2cccc3ccccc23)c1Cl | - | 0 | - | - | -
O=[N+]([O-])C(=C1NCCN1)C(Cl)=C(Cl)Cl | 0 | 0 | 56µM | 0 | 0
Cc1ccccc1C(=O)Nc1ccnn1C1CCN(CC2CC=CCC2)CC1 (stereo not given) | 0 | 0 | - | 0 | 0
Cc1[nH]c2ccccc2c1C(=O)COC(=O)CCC(C)C | - | 0 | - | - | -
COc1ccc(C(=O)OCC(=O)c2c(N)n(C)c(=O)n(C)c2=O)cc1OC | 0 | 0 | 0 | 0 | 0
Cc1cc(-c2nc3c4c5c(sc4[nH]c(=O)n3n2)CCC5)c(C)o1 | 0 | - | ? | 28µM | 0
O=S(=O)(c1ccc(-c2n[nH]c(=S)o2)cc1)N1CCCC1 | 0 | 0 | 35µM | 0 | 0
CCc1noc(-c2ccn3c(CNC(=O)c4ccc(F)cc4)nnc3c2)n1 | - | 0 | - | - | -
CC(NS(=O)(=O)c1cccc2nsnc12)c1ccccc1 (stereo not given) | - | 0 | - | - | -
O=S(=O)(c1cccc(Cl)c1Cl)N1CCN(C(=S)NCCCN2CCOCC2)CC1 | 0 | ? | 35µM | 0 | 0
CCOC(=O)c1c(NC(=O)CSc2nnnn2-c2ccccc2OCC)sc2c1CC(C)(C)NC2(C)C | 0 | 0 | 50.1µM | - | 0
CCN(CC)CCN(C(=O)c1cc2c(ccc3ccccc32)oc1=O)c1nc2cc3c(cc2s1)OCCO3 | 0 | ? | - | 39.8µM | 0
C/C(=N/NC(=O)c1ccccc1[N+](=O)[O-])c1cccc(NC(=O)C2CCCCC2)c1 | - | 0 | - | - | -
O=C(c1cc(C(F)(F)F)cc(C(F)(F)F)c1)N1CCCC(CO)C1 (stereo not given) | - | 0 | - | - | -
NC(=O)C(c1ccc(Cl)cc1)c1ccc(Sc2ccc(Cl)cc2)nn1 (stereo not given) | 0 | ? | 79µM | 0 | 0
SMILES | Glioma ERSR ind | ALOX12 inh | G9a block | Sfp inh | VDR inh
Cc1ccc2c(c1)C(c1ccccc1)C(=O)O2 (stereo not given) | 0 | ? | 0 | 50µM | 0
Cc1nc(C)c(CCNC(=O)c2ccc(C(F)(F)F)cc2)s1 | 0 | 0 | 45µM | 0 | 0
CC(=O)c1cccc(NC(=S)NC(=O)c2ccc(C)cc2)c1 | 0 | ? | ? | 0 | 0
Cc1ccc2c(c1)c1c3n2CCN(C(=O)CN2CCN(C)CC2)C3CCC1 (stereo not given) | 0 | 0 | 44.7µM | 0 | 0
COc1cc(C#N)ccc1OCc1ccccc1Br | - | 0 | - | - | -
COc1ccccc1N1CCN(C(=O)c2ccccc2SCC(=O)NCc2ccco2)CC1 | 0 | 0 | 50µM | - | 0
CC(=O)Nc1ccc(S(=O)(=O)N2CCN(Cc3cccs3)CC2)cc1 | 0 | ? | 18µM | 0 | 0
CCSC(=Nc1ccccc1)C1=C(O)COC1=O | 0 | ? | 35.5µM | 0 | 0
C=CCNCc1cccn1-c1ccccc1 | 0 | ? | 8.91µM | 0 | 0
CCC(=O)Oc1ccc2c(=O)c(Oc3ccccc3Br)c(C)oc2c1 | - | 0 | - | - | -
O=C(CN1CCN(c2ccccn2)CC1)Nc1ccccc1Br | 0 | 0 | 0 | 0 | 0
CN(C)NC(=S)Nc1ccc(Cl)cc1 | 0 | 0 | 0 | 0 | 0
Cc1occc1C(=O)NNS(=O)(=O)c1ccc(Cl)cc1 | 0 | 0 | 0 | 0 | 0
CC1CCC/C(=N\NC(=S)Nc2ccccc2)C1 (stereo not given) | 0 | ? | 7.94µM | 0 | 0
CC1CCc2[nH]c3ccc(C(=O)N(C)CC(=O)Nc4ccccc4Cl)cc3c2C1 (stereo not given) | 0 | ? | 50µM | - | 0
Cc1cc(NC2CCCCC2)nc(NCc2ccccc2)n1 | 0 | ? | 0 | 0 | 0
O=C(CSc1nnnn1C1CCCCC1)N1CCCC1 | 0 | 0 | 0 | 0 | 0
O=C(Cn1ccc2ccc(Br)cc21)NCCCO | - | 0 | - | - | -
Cc1cc(SCC(=O)c2ccccc2)nc(=O)[nH]1 | 0 | ? | 22µM | 0 | ?
Cc1c(C(=O)N(Cc2ccc(N(C)C)cc2)CC2CCCO2)oc2ccc(Br)cc12 (stereo not given) | 0 | 0 | 12.6µM | - | 0
N#Cc1c(-c2ccc(F)cc2)cc(-c2ccccc2)nc1SCC(=O)NCC(=O)O | 0 | ? | - | 2.2µM | ?
Cc1noc(C)c1-c1cc2c(cc(-c3ccccc3)n2C)c(Nc2ccncn2)n1 | - | 0 | - | - | -
Cc1nn(C)c(Cl)c1S(=O)(=O)N[C@@H](c1ccccc1)[C@]1(C)C[C@H]1[C@@H](C)C(=O)Nc1ccc2ccccc2c1 | 0 | 0 | 50.1µM | 0 | 0
Cc1nc(C)c(-c2ccc(SCc3cccc(F)c3)nn2)s1 | 0 | 0 | 0 | 0 | 0
O=C(N=Nc1c(O)[nH]c2ccccc12)c1cc(NS(=O)(=O)c2cccs2)cc(NS(=O)(=O)c2cccs2)c1 | 0 | 0 | 0 | 0 | 0
SMILES | Glioma ERSR ind | ALOX12 inh | G9a block | Sfp inh | VDR inh
CC(C(=O)NC1C(=O)N2C(C(=O)O)=C(CSc3nnnn3C)CSC12)n1cc(Br)cn1 (stereo not given) | 0 | 0 | 28.2µM | 0 | 0
COc1ccccc1NS(=O)(=O)c1cc(NC(=O)c2cccnc2)ccc1N1CCCCC1 | 0 | 0 | - | - | 0
O=C1NCCOCCN(S(=O)(=O)c2cccc(F)c2)[C@H]2CCC[C@@H]12 | - | 0 | - | - | -
CCC(C)(C)NC(=O)/C=C/c1cccc(C#N)c1 | - | 0 | - | - | -
Cc1ccccc1N1CCN(C(=S)c2ccc(-c3ccc([N+](=O)[O-])cc3)o2)CC1 | 0 | ? | - | 20µM | ?
Cn1nc(C(=O)NCc2ccccc2Cl)c2ccccc2c1=O | - | 0 | - | - | -
Cc1ccc(N2CCN(C(=S)c3ccc(-c4cccc([N+](=O)[O-])c4)o3)CC2)cc1 | 0 | ? | 8.9µM | 14µM | ?
O=C(O)CSc1nnc(-c2ccc(S(=O)(=O)N3CCCC3)cc2)n1Cc1ccco1 | 0 | ? | 56µM | 32µM | 0
O=c1[nH]c(=S)[nH]c2nc[nH]c12 | 0 | - | - | - | 0
O=C(Cn1nc(-c2ccc(F)cc2)ccc1=O)NC1CCCc2c1[nH]c1ccccc21 (stereo not given) | - | 35µM | - | - | -
COc1ccc2c(CC(=O)OCC(=O)Nc3cc(C)c(C)cc3[N+](=O)[O-])coc2c1 | 0 | 0 | 20µM | 0 | 0
Cc1cccc(NC(=O)CSCC(=O)N(C)CCOc2ccc(Cl)cc2)c1 | 0 | 0 | 56.2µM | - | 0
COc1ccc(CNCC(O)(c2ccc(Cl)cc2)c2ccc(Cl)cc2)cc1OC | 0 | ? | 0 | 44.7µM | 0
